Assay in all cases: NCI-60 one-dose screen, 48 h (100 = growth as untreated, 0 = no growth, -100 = all killed)
One test concerns HCT-15 colon. Particulars: 10 µM unless noted.
A further test deals with HT29 colon. Conditions: 10 µM unless noted.
The next test relates to SNB-19 CNS. Particulars: 10 µM unless noted.
In the next test the test system is U251 CNS. Particulars: 10 µM unless noted.
For the next test, the system named is SK-MEL-5 melanoma. Conditions: 10 µM unless noted.
The subject of another test is UACC-62 melanoma. Conditions: 10 µM unless noted.
The test system of another test is LOX IMVI melanoma. Particulars: 10 µM unless noted.
For a further test, the system named is SK-MEL-28 melanoma. Particulars: 10 µM unless noted.
The next test has as its system SK-MEL-2 melanoma. Conditions: 10 µM unless noted.
The subject of a further test is EKVX NSCLC. Conditions: 10 µM unless noted.
The subject of a further test is SN12C renal. Conditions: 10 µM unless noted.
The subject of the next test is UO-31 renal. Conditions: 10 µM unless noted.
Another test concerns TK-10 renal. Particulars: 10 µM unless noted.
The next test has as its system ACHN renal. Particulars: 10 µM unless noted.
A further test deals with CAKI-1 renal. Conditions: 10 µM unless noted.
Another test concerns HL-60(TB) leukemia. Conditions: 10 µM unless noted.
The test system of a further test is CCRF-CEM leukemia. Conditions: 10 µM unless noted.
A further test has as its system PC-3 prostate. Particulars: 10 µM unless noted.
Another test deals with A498 renal. Particulars: 10 µM.
The test system of the next test is SNB-75 CNS. Conditions: 10 µM unless noted.

Compounds without any hit were thinned out: in the full panel of roughly 83,000, 20% have a hit.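 48-hour exposure, single concentration, 96-well plates; percent growth endpoint where 0 means no net growth. Active: below 10.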 A number with no mark means an inactive call. Calls of active or inactive are those of the source.

Take `N#CC1C(C#N)C2CCC1C1C2N1c1ccccc1` (stereo not drawn): the growth in the test on HCT-15 colon is 97.9%; in the test with HT29 colon, 114%; in the test with SNB-19 CNS it was 104%; in the test with U251 CNS, 111%; in the test on SK-MEL-5 melanoma it was 104%; in the test on UACC-62 melanoma it was 105%. Also, the growth in the test with LOX IMVI melanoma is 103%; in the test on SK-MEL-28 melanoma it was 106%; in the test with SK-MEL-2 melanoma, 106%; in the test on EKVX NSCLC it was 97.5%; in the test with SN12C renal, 99.5%; in the test with UO-31 renal, 72.3%. The growth in the test with TK-10 renal was 106%; in the test on ACHN renal, 97.4%; in the test with CAKI-1 renal, 98.9%; with HL-60(TB) leukemia it was 91.7%; in the test with CCRF-CEM leukemia, 82.9%.
Take `Cc1ccc(S(=O)(=O)F)cc1C(=O)O`: the growth was 102% with HCT-15 colon; 100% in the test on HT29 colon; 97.5% with SNB-19 CNS; 110% in the test with PC-3 prostate; 102% in the test with SK-MEL-5 melanoma; 109% with UACC-62 melanoma. Also, the growth in the test on LOX IMVI melanoma was 102%; in the test on SK-MEL-2 melanoma, 105%; with SN12C renal, 99.1%; with UO-31 renal, 91.9%; in the test with TK-10 renal, 107%; in the test with ACHN renal, 101%. Further, the growth was 93.9% in the test on CAKI-1 renal, 132% in the test on A498 renal, 104% with HL-60(TB) leukemia and 97.2% in the test on CCRF-CEM leukemia.
For the compound `COc1ccc(C2=N[C@@H](Cc3ccccc3)C(=O)Nc3ccsc32)cc1`, the growth was 34.7% in the test on HCT-15 colon; 17.9% with HT29 colon; 69.8% in the test on SNB-19 CNS; 42.7% in the test with U251 CNS; 59.1% in the test with PC-3 prostate; 34.9% with SK-MEL-5 melanoma. The growth in the test with UACC-62 melanoma was 16.9%; in the test with LOX IMVI melanoma it was 47.6%; with SK-MEL-28 melanoma it was 54.5%; in the test on SN12C renal, 54.3%; with UO-31 renal, 57%; with TK-10 renal, 70.3%. For the same compound, the growth in the test on ACHN renal is 55.7%; in the test on CAKI-1 renal, 50.7%; in the test on A498 renal, 35.8%; with HL-60(TB) leukemia, 8.11% (active); in the test on CCRF-CEM leukemia it was 32.1%.
Take `C1CCC([PH+](C2CCCCC2)C2CCCCC2[PH+](C2CCCCC2)C2CCCCC2)CC1.[Au].[CH-]1CCCCC1CC1CCCC[N-]1` (stereo not drawn): the growth in the test with HCT-15 colon was -36.9% (active); with HT29 colon, 1.89% (active); with SNB-19 CNS, -89% (active); with U251 CNS, -78.1% (active); in the test with PC-3 prostate, -22.2% (active); in the test on SK-MEL-5 melanoma, -99.8% (active). Also, the growth in the test with UACC-62 melanoma was -71% (active); in the test on LOX IMVI melanoma, -97.2% (active); in the test with SK-MEL-28 melanoma, -70.5% (active); in the test with SK-MEL-2 melanoma, -55.7% (active); in the test with EKVX NSCLC it was -61.9% (active); with SN12C renal, -32% (active). Moreover, the growth in the test on TK-10 renal was -43.4% (active); in the test with ACHN renal, -72.5% (active); with CAKI-1 renal, -31.3% (active); in the test with A498 renal it was -91.6% (active); in the test with HL-60(TB) leukemia it was -32.3% (active); in the test with CCRF-CEM leukemia, -12.5% (active).
For the compound `COc1ccc(C/C(C)=C(\c2ccc(OCCN3CCOCC3)cc2)c2ccc(OC(=O)Cc3ccccc3)cc2)cc1`, the growth in the test on HCT-15 colon was -23.7% (active); in the test on HT29 colon, -89.7% (active); in the test on SNB-19 CNS, 13.8%; in the test with U251 CNS, -97.3% (active); in the test with PC-3 prostate, -1% (active); in the test on SK-MEL-5 melanoma, -91.9% (active). Further, the growth was -94.1% (active) in the test on LOX IMVI melanoma; -80.6% (active) in the test with SK-MEL-28 melanoma; -80.6% (active) in the test on SK-MEL-2 melanoma; 17.9% in the test on EKVX NSCLC; -73.7% (active) with SN12C renal; -84.6% (active) with UO-31 renal. In addition, the growth with TK-10 renal is -46.1% (active); in the test on ACHN renal it was -3.31% (active); in the test on CAKI-1 renal, 7.71% (active); in the test on A498 renal it was -90.5% (active); in the test on HL-60(TB) leukemia, -59.3% (active); in the test on CCRF-CEM leukemia, -13.7% (active).
For `COc1ccc(/C=C\c2cc(OC)c(OC)c(OC)c2)cc1NS(=O)(=O)c1ccc(Cl)cc1`, the growth in the test on HCT-15 colon is 54.2%; in the test on HT29 colon, 75.7%; with SNB-19 CNS it was 87.2%; in the test with U251 CNS, 77.8%; in the test with PC-3 prostate, 42.7%; in the test with SK-MEL-5 melanoma, 51.6%. Besides, the growth in the test with UACC-62 melanoma is 45.1%; in the test with LOX IMVI melanoma it was 71.3%; in the test on SK-MEL-28 melanoma, 53%; with SK-MEL-2 melanoma it was 69.5%; with SN12C renal it was 79.8%; in the test with UO-31 renal, 55.1%. Further, the growth is 62.2% in the test on ACHN renal; 42.8% in the test on CAKI-1 renal; 47% in the test with A498 renal; 54.1% in the test on HL-60(TB) leukemia; 78% in the test with CCRF-CEM leukemia.
As to `COC(=O)[C@H](Cc1ccccc1)NNC(=O)c1csc([C@@H](C[C@H](C(C)C)N(C)C(=O)[C@@H](NC(=O)[C@H]2CCCCN2C)C2CC2)OC(C)=O)n1`, the growth in the test on HCT-15 colon is 13.9%; in the test with HT29 colon, 4.57% (active); with SNB-19 CNS it was 65.2%; in the test with U251 CNS, 4.68% (active); with PC-3 prostate, 13.9%; in the test on SK-MEL-5 melanoma, -42.3% (active). The growth in the test on UACC-62 melanoma was 33.7%; in the test with LOX IMVI melanoma, 13.6%; in the test with SK-MEL-28 melanoma, 48.3%; in the test with EKVX NSCLC it was 29.9%; in the test with SN12C renal it was 24.3%; in the test with UO-31 renal, 42.8%. Moreover, the growth in the test on ACHN renal was 24.8%; in the test with CAKI-1 renal, 21.4%; in the test with A498 renal it was -3.69% (active); in the test with HL-60(TB) leukemia, -55.4% (active).
Regarding `Cc1ccc(S(=O)(=O)C(Cl)(Cl)Cl)cc1`, the growth in the test with HCT-15 colon is 100%; in the test on HT29 colon, 89%; in the test with SNB-19 CNS, 102%; in the test with U251 CNS, 88.7%; in the test on PC-3 prostate, 67.4%; with SK-MEL-5 melanoma, 99.9%. For the same compound, the growth is 98.3% with LOX IMVI melanoma; 107% in the test on SK-MEL-28 melanoma; 97.5% with SK-MEL-2 melanoma; 101% in the test with EKVX NSCLC; 98.7% with SN12C renal; 97.3% with UO-31 renal. Besides, the growth was 89.5% in the test on TK-10 renal; 105% with ACHN renal; 87.9% in the test with CAKI-1 renal; 103% in the test with A498 renal; 91.1% in the test with HL-60(TB) leukemia; 82.7% in the test with CCRF-CEM leukemia.
In the case of `O=C(N/N=C\c1ccc(N(CCCl)CCCl)cc1)c1cccc([N+](=O)[O-])c1`, the growth in the test with HCT-15 colon is 98.7%; with SNB-75 CNS, 60%; with SNB-19 CNS it was 77.3%; in the test on U251 CNS, 73.9%; in the test with PC-3 prostate it was 89.1%; in the test with SK-MEL-5 melanoma, 93.9%. Moreover, the growth in the test on UACC-62 melanoma is 77.9%; with LOX IMVI melanoma, 83.4%; with SK-MEL-2 melanoma it was 101%; in the test on EKVX NSCLC, 88.6%; in the test with SN12C renal it was 88.9%; in the test with UO-31 renal, 90.6%. Further, the growth was 99.2% with TK-10 renal, 89.3% in the test on CAKI-1 renal, 118% in the test with A498 renal and 82.5% with CCRF-CEM leukemia.

Values taken from PubChem BioAssay (NCI).
